# Hit rate of the full screen: of about 5,500 compounds, about 2,000 (36%) were called active. Roughly 18% stayed inconclusive and do not appear here. Some of the results follow. A number with no mark means an inactive call. Cut-off read from the data, not from the text of the source: active = normalized growth mostly below about 0.91 (no sharp cut-off); inconclusive = no clear call, values can overlap the other calls; inactive = mostly above about 0.92.
# Experiment: chemical genetic growth profiling, strain panel (AID 1159580);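 note: tested at 20 µM; growth read once vehicle control cultures reached saturation at 30 °C; 1 = growth at the plate median or of vehicle wells; lower values mean less growth of the strain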
# Conditions: growth OD
smiles,measurement,setting,value
COC(=O)/C(=C1\OC(=O)C(c2ccccc2)=C1O)c1ccccc1,normalized growth,"S. cerevisiae deletion strains, locus YJL187C, strain SWE1, active compounds read low",0.98
same,normalized growth,"S. cerevisiae deletion strains, locus YJR043C, strain POL32, active compounds read low",1.02
same,normalized growth,"S. cerevisiae deletion strains, locus YJR066W, strain TOR1, active compounds read low",0.902
same,normalized growth,"S. cerevisiae deletion strains, locus YKL009W, strain mrt4, active compounds read low",1.01
same,normalized growth,"S. cerevisiae deletion strains, locus YKL068W, active compounds read low",0.965
same,normalized growth,"S. cerevisiae deletion strains, locus YKL085W, strain MDH1 (second series), active compounds read low",0.965
same,normalized growth,"S. cerevisiae deletion strains, locus YKL085W, strain MDH1, active compounds read low",0.965
same,normalized growth,"S. cerevisiae deletion strains, locus YKL160W, strain elf1, active compounds read low",0.969
same,normalized growth,"S. cerevisiae deletion strains, locus YKR001C, strain vps1, active compounds read low",1.03
same,normalized growth,"S. cerevisiae deletion strains, locus YKR026C, strain gcn3, active compounds read low",0.935
same,normalized growth,"S. cerevisiae deletion strains, locus YKR091W, strain srl3, active compounds read low",0.965
same,normalized growth,"S. cerevisiae deletion strains, locus YLL001W, strain dnm1, active compounds read low",0.97
same,normalized growth,"S. cerevisiae deletion strains, locus YLL026W, active compounds read low",0.974
same,normalized growth,"S. cerevisiae deletion strains, locus YLL041C, strain sdh2, active compounds read low",0.956
same,normalized growth,"S. cerevisiae deletion strains, locus YLR027C, strain aat2, active compounds read low",0.969
same,normalized growth,"S. cerevisiae deletion strains, locus YLR039C, strain RIC1, active compounds read low",1.03
same,normalized growth,"S. cerevisiae deletion strains, locus YLR058C, strain SHM2, active compounds read low",1.01
same,normalized growth,"S. cerevisiae deletion strains, locus YLR102C, strain apc9, active compounds read low",0.988
same,normalized growth,"S. cerevisiae deletion strains, locus YLR113W, strain HOG1, active compounds read low",0.827 (active)
same,normalized growth,"S. cerevisiae deletion strains, locus YLR221C, strain rsa3, active compounds read low",0.981
same,normalized growth,"S. cerevisiae deletion strains, locus YLR258W, strain gsy2, active compounds read low",0.985
same,normalized growth,"S. cerevisiae deletion strains, locus YLR262C, strain YPT6 (second series), active compounds read low",0.915
same,normalized growth,"S. cerevisiae deletion strains, locus YLR262C, strain YPT6, active compounds read low",1
same,normalized growth,"S. cerevisiae deletion strains, locus YLR268W, strain sec22, active compounds read low",1.03
same,normalized growth,"S. cerevisiae deletion strains, locus YLR320W, strain mms22, active compounds read low",0.981
same,normalized growth,"S. cerevisiae deletion strains, locus YLR330W, strain CHS5, active compounds read low",0.996
same,normalized growth,"S. cerevisiae deletion strains, locus YLR342W, strain FKS1 (second series), active compounds read low",1
same,normalized growth,"S. cerevisiae deletion strains, locus YLR342W, strain FKS1, active compounds read low",0.976
same,normalized growth,"S. cerevisiae deletion strains, locus YLR357W, strain rsc2, active compounds read low",1.01
same,normalized growth,"S. cerevisiae deletion strains, locus YLR370C, strain arc18, active compounds read low",0.97
same,normalized growth,"S. cerevisiae deletion strains, locus YLR371W, strain rom2, active compounds read low",1
same,normalized growth,"S. cerevisiae deletion strains, locus YLR384C, strain iki3, active compounds read low",0.982
same,normalized growth,"S. cerevisiae deletion strains, locus YLR418C, strain cdc73, active compounds read low",0.996
same,normalized growth,"S. cerevisiae deletion strains, locus YML016C, strain PPZ1, active compounds read low",1.01
same,normalized growth,"S. cerevisiae deletion strains, locus YML032C, strain rad52, active compounds read low",0.987
same,normalized growth,"S. cerevisiae deletion strains, locus YML120C, strain ndi1, active compounds read low",0.985
same,normalized growth,"S. cerevisiae deletion strains, locus YML124C, strain tub3, active compounds read low",0.993
same,normalized growth,"S. cerevisiae deletion strains, locus YMR058W, strain fet3, active compounds read low",0.981
same,normalized growth,"S. cerevisiae deletion strains, locus YMR078C, strain ctf18, active compounds read low",1
same,normalized growth,"S. cerevisiae deletion strains, locus YMR125W, strain sto1, active compounds read low",0.982
same,normalized growth,"S. cerevisiae deletion strains, locus YMR129W, active compounds read low",0.965
same,normalized growth,"S. cerevisiae deletion strains, locus YMR205C, strain PFK2, active compounds read low",0.965
same,normalized growth,"S. cerevisiae deletion strains, locus YMR223W, strain ubp8, active compounds read low",0.98
same,normalized growth,"S. cerevisiae deletion strains, locus YMR231W, strain pep5, active compounds read low",0.98
same,normalized growth,"S. cerevisiae deletion strains, locus YMR307W, strain GAS1, active compounds read low",1.1
same,normalized growth,"S. cerevisiae deletion strains, locus YNL067W, strain RPL9B, active compounds read low",1.03
same,normalized growth,"S. cerevisiae deletion strains, locus YNL071W, strain lat1, active compounds read low",0.98
same,normalized growth,"S. cerevisiae deletion strains, locus YNL128W, strain TEP1, active compounds read low",1.02
same,normalized growth,"S. cerevisiae deletion strains, locus YNL183C, strain NPR1, active compounds read low",0.899
same,normalized growth,"S. cerevisiae deletion strains, locus YNL209W, strain ssb2, active compounds read low",0.967
same,normalized growth,"S. cerevisiae deletion strains, locus YNL233W, strain BNI4, active compounds read low",1.02
same,normalized growth,"S. cerevisiae deletion strains, locus YNL248C, strain rpa49, active compounds read low",0.985
same,normalized growth,"S. cerevisiae deletion strains, locus YNL250W, strain rad50, active compounds read low",0.998
same,normalized growth,"S. cerevisiae deletion strains, locus YNL271C, strain bni1, active compounds read low",0.986
same,normalized growth,"S. cerevisiae deletion strains, locus YNL298W, strain CLA4, active compounds read low",0.982
same,normalized growth,"S. cerevisiae deletion strains, locus YNL307C, strain MCK1, active compounds read low",0.988
same,normalized growth,"S. cerevisiae deletion strains, locus YNL322C, strain KRE1 (second series), active compounds read low",0.953
same,normalized growth,"S. cerevisiae deletion strains, locus YNR049C, strain mso1, active compounds read low",0.959
same,normalized growth,"S. cerevisiae deletion strains, locus YNR052C, strain pop2, active compounds read low",1.01
same,normalized growth,"S. cerevisiae deletion strains, locus YOL006C, strain TOP1, active compounds read low",1.17
same,normalized growth,"S. cerevisiae deletion strains, locus YOL012C, strain htz1",0.689
same,normalized growth,"S. cerevisiae deletion strains, locus YOL147C, strain pex11, active compounds read low",0.99
same,normalized growth,"S. cerevisiae deletion strains, locus YOR001W, strain rrp6, active compounds read low",0.974
same,normalized growth,"S. cerevisiae deletion strains, locus YOR061W, strain CKA2, active compounds read low",0.999
same,normalized growth,"S. cerevisiae deletion strains, locus YOR069W, strain VPS5, active compounds read low",0.995
same,normalized growth,"S. cerevisiae deletion strains, locus YOR070C, strain gyp1, active compounds read low",0.976
same,normalized growth,"S. cerevisiae deletion strains, locus YOR080W, strain dia2, active compounds read low",0.982
same,normalized growth,"S. cerevisiae deletion strains, locus YOR083W, strain WHI5, active compounds read low",0.968
same,normalized growth,"S. cerevisiae deletion strains, locus YOR106W, strain vam3, active compounds read low",1.01
same,normalized growth,"S. cerevisiae deletion strains, locus YOR136W, strain idh2, active compounds read low",1
same,normalized growth,"S. cerevisiae deletion strains, locus YOR144C, strain elg1, active compounds read low",0.984
same,normalized growth,"S. cerevisiae deletion strains, locus YOR184W, strain ser1, active compounds read low",1.01
same,normalized growth,"S. cerevisiae deletion strains, locus YOR231W, strain MKK1, active compounds read low",0.903
same,normalized growth,"S. cerevisiae deletion strains, locus YOR265W, strain rbl2, active compounds read low",0.961
same,normalized growth,"S. cerevisiae deletion strains, locus YOR270C, strain vph1, active compounds read low",0.974
same,normalized growth,"S. cerevisiae deletion strains, locus YOR290C, strain snf2, active compounds read low",0.948
same,normalized growth,"S. cerevisiae deletion strains, locus YOR316C, strain cot1, active compounds read low",0.981
same,normalized growth,"S. cerevisiae deletion strains, locus YPL051W, strain arl3, active compounds read low",0.983
same,normalized growth,"S. cerevisiae deletion strains, locus YPL055C, strain LGE1, active compounds read low",1.05
same,normalized growth,"S. cerevisiae deletion strains, locus YPL078C, strain atp4, active compounds read low",0.972
same,normalized growth,"S. cerevisiae deletion strains, locus YPL106C, strain sse1, active compounds read low",0.966
same,normalized growth,"S. cerevisiae deletion strains, locus YPL240C, strain hsp82, active compounds read low",0.956
same,normalized growth,"S. cerevisiae deletion strains, locus YPL241C, strain CIN2, active compounds read low",0.989
same,normalized growth,"S. cerevisiae deletion strains, locus YPL256C, strain CLN2, active compounds read low",0.865
same,normalized growth,"S. cerevisiae deletion strains, locus YPR119W, strain clb2, active compounds read low",0.99
same,normalized growth,"S. cerevisiae deletion strains, locus YPR141C, strain kar3, active compounds read low",0.965
same,normalized growth,"S. cerevisiae deletion strains, locus YPR163C, strain tif3, active compounds read low",0.997
same,normalized growth,"S. cerevisiae deletion strains, locus YPR167C, strain met16, active compounds read low",0.983
same,normalized growth,"S. cerevisiae deletion strains, strain wtn01, active compounds read low",1.01
same,normalized growth,"S. cerevisiae strains, strain wild type, active compounds read low",0.992

# From PubChem BioAssay AID1159580 (chemical genetic matrix, 2015)
